High-throughput results as filed in PubChem BioAssay.
Sampled rows, rich in hits. Any-hit rate of the full collection: about 2.3%.
CHO-K1 Ca antag = counter-screen for M1 antagonists: effect in parental CHO-K1 cells | hit rate 0.6% among 360,000 | ATP-induced calcium, Fluo-8 fluorescence | inhibition, % at 3 µM;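 active = inhibition above a per-plate cutoff, the plate's mean sample inhibition plus 3 SD, cut at about 24% in these data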;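 also: 0% = DMSO plus EC80 ATP and 100% = DMSO alone without ATP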
M1 ag parental = counter-screen for M1 agonists: effect in parental CHO-K1 cells. Fluo-8 calcium fluorescence; scaled to maximal ATP response, vehicle zero. activation, % at 3 µM. hit rate 0.48% among 360,000. AID 602248; in the data active = activation above about 15%;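 also: untransfected CHO-K1 host cells lacking M1 receptor as counterscreen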
M1 PAM parental = nonselective activator or artifact in parental CHO-K1 calcium assay. AID 602247. activation, % at 3 µM. ATP EC20, Fluo-8 calcium fluorescence; 0% at ATP EC20, 100% at ATP max. hit rate 0.02% among 360,000;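 active = activation above the run cutoff, the mean activation of all test compounds plus 3 SD, cut at about 40% in these data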;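 also: peak over basal fluorescence ratio in a 140 s read after ATP addition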
M1 PAM = potentiates human M1 receptor response to acetylcholine | P11229 | CHO-K1 hM1, Fluo-8 calcium fluorescence, ACh EC20; 0% = ACh EC20, 100% = maximal ACh | activation, % at 3 µM | hit rate 0.088% among 360,000; in the data active = activation above about 19%, passing the limit was not always enough
Target sequence (P11229 whole entry, looked up): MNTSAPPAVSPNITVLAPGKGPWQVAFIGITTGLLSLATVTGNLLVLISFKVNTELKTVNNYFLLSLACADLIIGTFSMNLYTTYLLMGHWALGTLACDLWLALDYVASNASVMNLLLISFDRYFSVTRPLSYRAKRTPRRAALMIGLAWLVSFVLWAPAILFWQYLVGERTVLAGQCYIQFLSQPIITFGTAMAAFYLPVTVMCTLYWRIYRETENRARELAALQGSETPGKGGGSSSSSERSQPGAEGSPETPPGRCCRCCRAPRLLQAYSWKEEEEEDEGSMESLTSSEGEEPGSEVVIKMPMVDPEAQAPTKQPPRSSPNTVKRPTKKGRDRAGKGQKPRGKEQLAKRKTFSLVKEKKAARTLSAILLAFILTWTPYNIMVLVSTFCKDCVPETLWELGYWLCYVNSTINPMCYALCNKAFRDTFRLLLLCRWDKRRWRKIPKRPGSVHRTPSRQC
M1 antag = antagonists of human M1 muscarinic receptor; hit rate 1.3% among 360,000; inhibition, % at 3 µM; AID 588852; P11229; CHO-K1 hM1, Fluo-8 calcium fluorescence, ACh EC80 antagonist;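 active = percent inhibition above its own plate's cutoff, namely the mean of that plate's compound wells plus 3 SD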;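 also: peak over basal fluorescence ratio during 140 s after agonist addition; 0% = ACh EC80 plus DMSO and 100% = DMSO alone without agonist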
M1 ag = agonists of human M1 muscarinic receptor | hit rate 0.33% among 360,000 | CHO-K1 hM1, Fluo-8 calcium fluorescence, agonist mode; 0% DMSO, 100% acetylcholine EC100 | AID 588814 | activation, % at 3 µM | P11229;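 active = activation above the run's mean compound activation plus 3 SD, cut at about 16% in these data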;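 also: peak over basal fluorescence ratio within a 140 s kinetic read after compound addition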
Numbers without * were called inactive.

CCC(C)(C)C1CCC2(CC1)NC(=O)N(CC(=O)N(C)CCOc1ccc(Cl)cc1)C2=O (stereo not given) was read as CHO-K1 Ca antag 2.1, M1 ag parental 1.7, M1 PAM parental 4.1, M1 PAM 4.1, M1 antag -11.5 and M1 ag -1.9.
For COC(=O)C1CCN(S(=O)(=O)c2cn(C)c(=O)n(C)c2=O)CC1 the results were CHO-K1 Ca antag -12.5, M1 ag parental 0.8, M1 PAM parental 30.8, M1 PAM 3.5, M1 antag -9.8 and M1 ag -1.5.
CCN(c1ccccc1)S(=O)(=O)c1ccc2c(c1)C(C)(C)C(=O)N2C was read as CHO-K1 Ca antag -0.1, M1 ag parental 0.9, M1 PAM parental 4.6, M1 PAM 6.1, M1 antag -5.0 and M1 ag -4.1.
O=C1NC[C@@H](Cc2cccc3ccccc23)N(CCc2cccc(F)c2)C1=O was read as CHO-K1 Ca antag 11.6, M1 ag parental 1.3 and M1 PAM parental -9.6.
Screening O=C(NCc1ccc(Cl)cc1)C1CCN(S(=O)(=O)c2ccc(N3CCCC3=O)cc2)CC1 returned CHO-K1 Ca antag 1.2, M1 ag parental 9.0, M1 PAM parental -26.0, M1 PAM -14.8, M1 antag 32.8* and M1 ag 1.0.
`O=C(NCCc1ccccc1)c1c[nH]c2c(F)cccc2c1=O` gave CHO-K1 Ca antag -3.7, M1 ag parental 4.0, M1 PAM parental -5.9, M1 PAM 7.9, M1 antag -8.8 and M1 ag -2.5.
`CCOc1ccc(N2CC(NC(=O)c3ccc4ccccc4c3)CC2=O)cc1` (stereo not given) gave CHO-K1 Ca antag 3.7, M1 ag parental -0.1, M1 PAM parental 3.4, M1 PAM 5.2, M1 antag 1.3 and M1 ag 2.4.
CCOC(=O)c1ccc(NC(=S)NCCc2ccccc2F)cc1 was read as CHO-K1 Ca antag 24.6*, M1 ag parental 15.4*, M1 PAM parental -14.0, M1 PAM -19.6, M1 antag 61.1* and M1 ag -0.1.
CCCn1c(Cc2ccccc2)n[nH]c1=S was read as CHO-K1 Ca antag -12.8, M1 ag parental 0.3, M1 PAM parental 18.5, M1 PAM -6.0, M1 antag 17.0 and M1 ag -5.5.
Screening O=[N+]([O-])c1cccnc1N1CCC(c2cc(-c3ccc(Cl)cc3Cl)n[nH]2)CC1 returned CHO-K1 Ca antag 16.9, M1 ag parental 0.1, M1 PAM parental -7.1, M1 PAM -1.2, M1 antag 3.2 and M1 ag -2.3.
`Cc1nn(-c2ccccc2)c(Cl)c1/C=N/O` gave CHO-K1 Ca antag 10.1, M1 ag parental -0.3, M1 PAM parental 4.9, M1 PAM -1.4, M1 antag 6.9 and M1 ag -7.2.
Screening COC(=O)c1ccc(NC(=O)Nc2ccc([N+](=O)[O-])cc2)cc1 returned CHO-K1 Ca antag 19.8, M1 ag parental 15.9*, M1 PAM parental -6.2, M1 PAM -11.4, M1 antag 24.1 and M1 ag 4.3.
Screening N#CC(c1nc2ccccc2nc1N1CCCC1)S(=O)(=O)c1ccccc1 (stereo not given) returned CHO-K1 Ca antag -6.1, M1 ag parental 0.9, M1 PAM parental -3.8, M1 PAM 0.6, M1 antag 10.8 and M1 ag -1.7.
CN(C)CCCn1c(SCC(=O)N2CC(=O)Nc3ccccc32)nc2ccccc2c1=O was read as CHO-K1 Ca antag -14.0, M1 ag parental 0.4, M1 PAM parental 12.8, M1 PAM 0.3, M1 antag -0.7 and M1 ag -7.6.
COc1ccc(C(=O)NNC(=S)NC(=O)c2ccc(F)cc2)cc1Br was read as CHO-K1 Ca antag 17.3, M1 ag parental 66.1*, M1 PAM parental -34.8, M1 PAM -26.6, M1 antag 34.9* and M1 ag 88.1*.
For COC(=O)C1=C(C)NC(C)=C(C(=O)OC)C1c1ccc(-c2cccc([N+](=O)[O-])c2)o1 the results were CHO-K1 Ca antag 11.7, M1 ag parental 0.9, M1 PAM parental 1.4, M1 PAM 12.0, M1 antag -19.2 and M1 ag -1.2.
`CCN1CCCC1CNC(=O)c1ccc(Sc2ccc(F)cc2)c([N+](=O)[O-])c1` (stereo not given) gave CHO-K1 Ca antag -4.2, M1 ag parental 1.0, M1 PAM parental 7.5, M1 PAM -25.6, M1 antag 99.9* and M1 ag -7.2.
Screening N#CCC(=O)N/N=C/c1cc([N+](=O)[O-])ccc1N1CCOCC1 returned CHO-K1 Ca antag 25.8*, M1 ag parental 0.0, M1 PAM parental -15.4, M1 PAM -8.1, M1 antag 7.1 and M1 ag -4.8.
Screening S=C(NCCc1ccncc1)Nc1cccc2ccccc12 returned CHO-K1 Ca antag 26.6*, M1 ag parental -0.1, M1 PAM parental -17.9, M1 PAM -6.5, M1 antag 4.8 and M1 ag -4.3.
`COC(=O)c1ccccc1NC(=O)N1CCN(C/C=C/c2ccccc2)CC1` gave CHO-K1 Ca antag -21.6, M1 ag parental 0.9, M1 PAM parental 15.7, M1 PAM -7.3, M1 antag 3.3 and M1 ag -9.3.
Screening COCCCN1C(=O)C(CC(=O)NC2CCCCC2)CC(C(=O)N2CCOCC2)=C1C (stereo not given) returned CHO-K1 Ca antag -16.1, M1 ag parental 0.9, M1 PAM parental 12.0, M1 PAM 1.9, M1 antag -5.9 and M1 ag -0.7.
For CCN(CC)CCCNc1ncnc2scc(-c3ccc(F)cc3)c12 the results were CHO-K1 Ca antag -13.3, M1 ag parental 0.2, M1 PAM parental 16.3, M1 PAM -19.7, M1 antag 33.9* and M1 ag -9.1.
Screening Cc1ccc(/C=C2\CCC3=C2OC(N)=C(C#N)C3c2ccc(C)cc2)cc1 (stereo not given) returned CHO-K1 Ca antag 34.7*, M1 ag parental 15.7*, M1 PAM parental -12.3, M1 PAM -11.9, M1 antag 49.8* and M1 ag 26.7*.
`COc1cccc(CN2CCCN(S(=O)(=O)c3ccc(Br)cc3)CC2)c1` gave CHO-K1 Ca antag -5.8, M1 ag parental -0.3, M1 PAM parental 4.2, M1 PAM -21.1, M1 antag 37.3* and M1 ag -2.1.
`O=C1c2cccc3c(N4CCCCC4)ccc(c23)C(=O)N1c1ccccc1O` gave CHO-K1 Ca antag 29.6*, M1 ag parental 35.8*, M1 PAM parental -6.7, M1 PAM -12.9, M1 antag 43.5* and M1 ag 39.9*.
CCCN1C(=O)c2cccc3c(N4CCCCC4)ccc(c23)C1=O was read as CHO-K1 Ca antag 3.5, M1 ag parental 4.3, M1 PAM parental 11.9, M1 PAM 0.5, M1 antag -1.6 and M1 ag -0.7.
`O=C(COc1ccc2c(c1)oc(=O)c1ccccc12)NCCCN1CCOCC1` gave CHO-K1 Ca antag -14.1, M1 ag parental 1.2, M1 PAM parental 4.1, M1 PAM -1.4, M1 antag 5.4 and M1 ag -3.2.
